Shown are actives, neighbours in structure and some others; about 4.1% of the full set was active somewhere.
NLRP3 yeast inh = NALP3 inflammasome inhibitors in reconstituted yeast, primary screen, luminescence, uHTS. 330,000 compounds, 0.39% hits. Yeast reconstituted NLRP3/ASC/caspase-1, beta-gal luminescence, 24 h. inhibition, % at 10 µM. AID 2825, 2010;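 active = inhibition of 50% or more; inactive = inhibition below 50%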
tim10-1 inh = growth inhibitors of tim10-1 mutant yeast, primary screen, luminescence, uHTS | S. cerevisiae tim10-1 ts strain growth, BacTiter-Glo, 24 h | inhibition, % at 20 µM | 330,000 compounds, 2.2% hits | AID 463190, 2010;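 active = inhibition of at least 40%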;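 also: mutant grown at 25 °C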
PfHsp90 set2 = growth inhibition of PfHsp90-expressing yeast, primary screen, antimalarial PfHsp90 inhibitor project, S. cerevisiae, BacTiter-Glo luminescence, single point, set 2; 310,000 compounds, 0.32% hits; AID 504621, 2011; inhibition, % at 9.4 µM; BacTiter-Glo ATP, 48 h; yeast lacking PDR1 and PDR3 efflux regulators;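 active = every replicate shows inhibition above about 80%, whatever the replicate mean, limit read from the data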
NALP1 inh = NALP1 inflammasome inhibitors in reconstituted yeast, colorimetric, S. cerevisiae, triplicate retest. 280,000 compounds, 0.61% hits. inhibition, % at 10 µM. S. cerevisiae NALP1/ASC/caspase-1 growth, X-gal OD620, 72 h; in the data active = inhibition mostly above about 24%, no sharp cut-off; inactive = mostly below about 32%
TIM10 inh = growth inhibitors of isogenic TIM10 control yeast, primary screen, counter-screen for tim10-1 yeast inhibitor project, luminescence, uHTS. S. cerevisiae TIM10 strain growth, BacTiter-Glo luminescence, 24 h. inhibition, % at 10 µM. 330,000 compounds, 1.4% hits. AID 463195, 2010;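 active = inhibition of 40% or more at the single tested concentration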;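 also: wild-type TIM10 isogenic control strain grown at permissive 25 °C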
tim23-1 inh = growth inhibitors of tim23-1 mutant yeast, primary screen, luminescence, uHTS. inhibition, % at 20 µM. S. cerevisiae tim23-1 growth, BacTiter-Glo luminescence, 24 h. AID 463212, 2010. 330,000 compounds, 1.3% hits;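 active = growth inhibition of the mutant yeast at or above 50%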;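 also: temperature-sensitive mutant grown at 25 °C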
tim10-1 conf = growth inhibitors of tim10-1 mutant yeast, confirmation, single concentration, luminescence, S. cerevisiae | S. cerevisiae tim10-1 ts strain growth, BacTiter-Glo, 24 h | inhibition, % at 20 µM | 7,400 compounds, 56% hits | shares compounds with tim10-1 inh;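 active = inhibition of yeast growth at or above a set limit in either of two repeat tests at 20 µM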;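 also: tim10-1 mutant grown at permissive 25 °C to find synthetic lethal compounds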
Numbers stand for hits.

How did CC(C)OCCCNC(=O)c1cn(C)c2ccc(S(=O)(=O)N(C)C3CCCCC3)cc2c1=O do in these assays?
NLRP3 yeast inh: inactive; tim10-1 inh: inactive; PfHsp90 set2: inactive; NALP1 inh: inactive; TIM10 inh: inactive; tim23-1 inh: inactive

Results for Cc1ccc(NC(=O)CN2CCCC2)cc1Br ?
NLRP3 yeast inh: inactive; tim10-1 inh: inactive; PfHsp90 set2: inactive; NALP1 inh: inactive; TIM10 inh: inactive; tim23-1 inh: inactive

Results for Cc1cc(O)c(C(=O)/C=C/c2cccc([N+](=O)[O-])c2)c(=O)o1 ?
NLRP3 yeast inh: inactive; tim10-1 inh: inactive; PfHsp90 set2: inactive; TIM10 inh: inactive; tim23-1 inh: inactive

Results for CC(=O)/C(N=Nc1cccc(C(F)(F)F)c1)=C(\C)O ?
NLRP3 yeast inh: inactive; tim10-1 inh: inactive; PfHsp90 set2: inactive; NALP1 inh: inactive; TIM10 inh: inactive; tim23-1 inh: inactive

How did COc1ccc(C(OC(=O)c2ccco2)C(=O)NC2CCCCC2)cc1OC (stereo not drawn) do in these assays?
NLRP3 yeast inh: inactive; tim10-1 inh: 45; NALP1 inh: inactive; TIM10 inh: inactive; tim23-1 inh: inactive; tim10-1 conf: inactive

Results for N#Cc1nc(-c2ccccc2F)oc1NCc1cccc2c1OCO2 ?
NLRP3 yeast inh: inactive; tim10-1 inh: 52; PfHsp90 set2: inactive; NALP1 inh: inactive; TIM10 inh: inactive; tim23-1 inh: inactive; tim10-1 conf: inactive

What do the screens show for `CCN1C/C(=C\c2cc(OC)c(OC)c(OC)c2)C2=NN(c3ccccc3)C(c3cc(OC)c(OC)c(OC)c3)C2C1` (stereo not drawn)?
PfHsp90 set2: inactive

How did CN(CC1COc2ccccc2O1)C(=S)Nc1ccccc1 (stereo not drawn) do in these assays?
NLRP3 yeast inh: inactive; tim10-1 inh: 42; PfHsp90 set2: inactive; TIM10 inh: inactive; tim23-1 inh: inactive; tim10-1 conf: inactive

Results for C/C(=N/Nc1nc(C)c(C)s1)c1cccc([N+](=O)[O-])c1 ?
NLRP3 yeast inh: inactive; tim10-1 inh: inactive; PfHsp90 set2: inactive; NALP1 inh: inactive; TIM10 inh: inactive; tim23-1 inh: inactive

What do the screens show for `CCc1ccc(CNC(=O)c2ccc(NC(=O)C3=CSCCO3)cc2)cc1`?
NLRP3 yeast inh: inactive; tim10-1 inh: 44; PfHsp90 set2: inactive; NALP1 inh: inactive; TIM10 inh: inactive; tim23-1 inh: inactive; tim10-1 conf: inactive

How did Oc1c(C=Nc2cccnc2)sc2ccccc12 do in these assays?
NLRP3 yeast inh: inactive; tim10-1 inh: inactive; PfHsp90 set2: inactive; NALP1 inh: inactive; TIM10 inh: inactive; tim23-1 inh: inactive

Compound activity (PubChem)
